We go through one sequence from PMC7862700, “An all-to-all approach to the identification of sequence-specific readers for epigenetic DNA modifications on cytosine”.

Test in all cases: DAPPL (digital affinity profiling via proximity ligation, sequencing); 10 mM Tris-HCl pH 7.5, 50 mM NaCl, 1 mM DTT, 4% glycerol, room temperature, 30 min; GST-TFs on glutathione beads, 16-mer random dsDNA library, 0.1% formaldehyde crosslink after washing; high values mean tight binding
Common to all, as to conditions: protein: recombinant; tags: N-terminal GST; dsDNA, one strand shown

Experiment [1] addresses T1, FLI1 (Homo sapiens, UniProt Q01543 1-452).
T1 sequence: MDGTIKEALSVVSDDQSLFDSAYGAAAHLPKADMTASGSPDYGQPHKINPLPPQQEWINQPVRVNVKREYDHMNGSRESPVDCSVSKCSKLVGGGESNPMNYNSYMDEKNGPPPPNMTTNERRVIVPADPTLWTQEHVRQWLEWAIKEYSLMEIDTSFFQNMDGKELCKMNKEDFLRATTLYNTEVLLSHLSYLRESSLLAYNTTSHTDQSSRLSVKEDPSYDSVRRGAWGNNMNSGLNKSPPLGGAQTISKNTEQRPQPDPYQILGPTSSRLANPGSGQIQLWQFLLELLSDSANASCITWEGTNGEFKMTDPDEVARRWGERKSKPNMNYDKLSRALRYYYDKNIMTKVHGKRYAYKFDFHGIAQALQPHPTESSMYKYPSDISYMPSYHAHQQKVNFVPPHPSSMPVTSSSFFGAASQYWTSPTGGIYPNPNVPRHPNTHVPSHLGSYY
The essentials:
(§1)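 Human transcription factors were made in yeast as GST fusions, captured on glutathione beads and barcoded with DNA. With a tag-only sample included, the pool was incubated with 200 nmole of a random double-stranded 16-mer DNA library in Tris/NaCl/DTT/glycerol buffer at room temperature for 30 min, then crosslinked with 0.1% formaldehyde after washing, ligated by proximity, amplified and sequenced. For binding signal, each hexamer's read frequency for a factor is divided by its frequency for the tag-only sample.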

Experiment [2] has as its target T2, ELK1 (Homo sapiens, UniProt P19419 1-428).
T2 sequence: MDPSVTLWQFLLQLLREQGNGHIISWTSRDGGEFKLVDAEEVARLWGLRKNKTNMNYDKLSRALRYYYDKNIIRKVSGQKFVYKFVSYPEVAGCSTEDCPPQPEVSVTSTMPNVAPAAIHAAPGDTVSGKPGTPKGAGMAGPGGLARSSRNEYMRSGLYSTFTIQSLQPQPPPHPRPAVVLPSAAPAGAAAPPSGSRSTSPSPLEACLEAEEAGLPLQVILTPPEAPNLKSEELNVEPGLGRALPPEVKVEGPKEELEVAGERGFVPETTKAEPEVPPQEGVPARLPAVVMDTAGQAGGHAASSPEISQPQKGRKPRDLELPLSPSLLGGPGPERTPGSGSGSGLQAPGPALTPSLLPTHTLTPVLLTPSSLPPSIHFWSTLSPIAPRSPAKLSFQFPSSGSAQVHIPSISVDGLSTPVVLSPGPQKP
The essentials:
as §1

In experiment [3] the target is T3, GABPA (Homo sapiens, UniProt Q06546 1-454).
T3 sequence: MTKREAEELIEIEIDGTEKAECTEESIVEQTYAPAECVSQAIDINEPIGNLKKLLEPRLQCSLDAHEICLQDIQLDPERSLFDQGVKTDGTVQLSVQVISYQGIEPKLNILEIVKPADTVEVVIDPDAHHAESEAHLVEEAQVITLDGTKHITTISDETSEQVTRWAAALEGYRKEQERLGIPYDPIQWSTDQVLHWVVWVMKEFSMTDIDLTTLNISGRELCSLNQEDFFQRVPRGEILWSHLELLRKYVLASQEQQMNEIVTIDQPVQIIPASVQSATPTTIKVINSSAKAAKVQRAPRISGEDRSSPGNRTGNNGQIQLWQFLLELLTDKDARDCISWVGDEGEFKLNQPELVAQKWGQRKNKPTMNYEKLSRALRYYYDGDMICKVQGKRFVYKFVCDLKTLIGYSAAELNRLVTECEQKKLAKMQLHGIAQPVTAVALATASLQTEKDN
The essentials:
as §1

In experiment [4] the target is ELF1 (Homo sapiens, UniProt P32519 1-619). The essentials: as §1
Experiment [5] deals with T4, EHF (Homo sapiens, UniProt Q9NZC4 1-300).
T4 sequence: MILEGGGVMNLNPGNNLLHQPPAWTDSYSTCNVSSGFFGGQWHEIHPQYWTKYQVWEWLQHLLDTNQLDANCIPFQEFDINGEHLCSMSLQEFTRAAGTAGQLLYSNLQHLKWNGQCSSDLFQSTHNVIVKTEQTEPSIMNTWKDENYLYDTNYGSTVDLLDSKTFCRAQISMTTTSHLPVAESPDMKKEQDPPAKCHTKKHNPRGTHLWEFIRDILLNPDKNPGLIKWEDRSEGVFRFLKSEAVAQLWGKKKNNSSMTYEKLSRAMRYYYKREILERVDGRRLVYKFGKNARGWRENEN
A digest of the protocol:
as §1

Experiment [6] addresses T5, ELK3 (Homo sapiens, UniProt P41970 1-407).
T5 sequence: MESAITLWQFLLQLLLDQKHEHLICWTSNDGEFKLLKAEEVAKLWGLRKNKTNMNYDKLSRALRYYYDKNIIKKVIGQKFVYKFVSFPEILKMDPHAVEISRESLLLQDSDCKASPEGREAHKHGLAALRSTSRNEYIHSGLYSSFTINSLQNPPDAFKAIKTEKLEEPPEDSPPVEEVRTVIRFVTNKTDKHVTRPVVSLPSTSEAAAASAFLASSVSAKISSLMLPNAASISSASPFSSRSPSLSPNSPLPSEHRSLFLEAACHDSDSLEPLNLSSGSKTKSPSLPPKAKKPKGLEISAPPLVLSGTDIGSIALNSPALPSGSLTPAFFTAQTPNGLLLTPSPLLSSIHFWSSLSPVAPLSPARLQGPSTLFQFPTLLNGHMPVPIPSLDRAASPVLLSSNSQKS
The essentials:
as §1

Experiment [7] addresses ELF4 (Homo sapiens, UniProt Q99607 1-663). The essentials: as §1
Experiment [8] has as its target T6, ELK4 (Homo sapiens, UniProt P28324-2 1-405).
T6 sequence: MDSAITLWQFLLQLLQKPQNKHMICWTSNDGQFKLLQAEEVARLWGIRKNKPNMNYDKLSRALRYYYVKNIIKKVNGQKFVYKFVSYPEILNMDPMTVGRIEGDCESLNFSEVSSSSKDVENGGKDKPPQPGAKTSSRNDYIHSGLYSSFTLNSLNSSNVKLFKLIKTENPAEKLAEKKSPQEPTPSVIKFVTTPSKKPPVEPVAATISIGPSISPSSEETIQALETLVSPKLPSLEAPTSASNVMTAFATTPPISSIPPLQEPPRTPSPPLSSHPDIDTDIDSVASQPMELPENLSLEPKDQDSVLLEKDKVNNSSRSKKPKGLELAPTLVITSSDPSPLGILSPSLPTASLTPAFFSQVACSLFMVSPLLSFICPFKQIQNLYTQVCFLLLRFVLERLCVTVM
The essentials:
as §1

Experiment [9] has as its target T7, ERF (Homo sapiens, UniProt P50548 1-548).
T7 sequence: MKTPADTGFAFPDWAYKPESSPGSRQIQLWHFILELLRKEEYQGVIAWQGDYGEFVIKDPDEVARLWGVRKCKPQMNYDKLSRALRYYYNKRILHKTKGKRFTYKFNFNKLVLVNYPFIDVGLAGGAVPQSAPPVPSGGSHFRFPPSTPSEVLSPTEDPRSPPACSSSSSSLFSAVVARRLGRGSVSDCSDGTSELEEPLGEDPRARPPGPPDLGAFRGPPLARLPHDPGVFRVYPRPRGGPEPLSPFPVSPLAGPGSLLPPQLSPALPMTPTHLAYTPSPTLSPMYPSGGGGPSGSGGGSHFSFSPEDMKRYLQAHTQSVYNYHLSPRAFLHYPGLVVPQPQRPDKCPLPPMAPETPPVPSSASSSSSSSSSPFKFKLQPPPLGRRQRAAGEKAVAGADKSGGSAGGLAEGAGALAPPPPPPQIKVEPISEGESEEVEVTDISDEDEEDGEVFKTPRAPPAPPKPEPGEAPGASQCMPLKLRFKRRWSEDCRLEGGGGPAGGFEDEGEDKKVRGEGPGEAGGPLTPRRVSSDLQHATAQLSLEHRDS
A digest of the protocol:
as §1

The target in experiment [10] is T8, ETV3L (Homo sapiens, UniProt Q6ZN32 1-361).
T8 sequence: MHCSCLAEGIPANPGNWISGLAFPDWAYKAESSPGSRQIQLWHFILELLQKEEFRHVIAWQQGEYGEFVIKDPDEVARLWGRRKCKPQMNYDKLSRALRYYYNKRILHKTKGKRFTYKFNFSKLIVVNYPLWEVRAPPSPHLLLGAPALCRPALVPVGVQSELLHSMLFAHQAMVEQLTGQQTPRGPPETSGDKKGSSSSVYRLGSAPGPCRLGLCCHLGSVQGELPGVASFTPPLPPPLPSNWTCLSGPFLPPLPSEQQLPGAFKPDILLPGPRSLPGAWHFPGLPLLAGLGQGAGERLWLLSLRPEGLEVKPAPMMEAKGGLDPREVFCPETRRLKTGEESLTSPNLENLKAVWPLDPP
A digest of the protocol:
as §1

In experiment [11] the target is T9, ETS2 (Homo sapiens, UniProt P15036 1-469).
T9 sequence: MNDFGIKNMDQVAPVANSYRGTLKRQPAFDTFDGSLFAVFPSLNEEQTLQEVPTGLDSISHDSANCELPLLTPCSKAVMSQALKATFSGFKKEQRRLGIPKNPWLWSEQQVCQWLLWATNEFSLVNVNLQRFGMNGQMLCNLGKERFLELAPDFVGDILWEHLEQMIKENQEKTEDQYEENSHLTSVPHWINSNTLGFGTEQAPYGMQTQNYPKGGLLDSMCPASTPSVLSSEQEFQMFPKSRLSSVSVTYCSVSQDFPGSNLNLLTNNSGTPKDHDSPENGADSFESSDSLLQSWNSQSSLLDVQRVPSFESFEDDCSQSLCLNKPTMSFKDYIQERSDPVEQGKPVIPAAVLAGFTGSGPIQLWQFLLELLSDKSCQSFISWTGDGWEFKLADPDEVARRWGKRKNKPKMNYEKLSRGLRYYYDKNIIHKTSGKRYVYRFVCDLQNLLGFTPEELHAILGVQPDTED
A digest of the protocol: as §1

Experiment [12] deals with T10, ETV3 (Homo sapiens, UniProt P41162-2 1-143).
T10 sequence: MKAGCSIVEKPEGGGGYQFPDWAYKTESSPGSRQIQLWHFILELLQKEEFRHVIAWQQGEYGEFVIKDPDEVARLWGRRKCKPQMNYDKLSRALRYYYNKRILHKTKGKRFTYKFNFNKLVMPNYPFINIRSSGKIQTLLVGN
The essentials: as §1

ELF1, sequence (P32519 whole entry): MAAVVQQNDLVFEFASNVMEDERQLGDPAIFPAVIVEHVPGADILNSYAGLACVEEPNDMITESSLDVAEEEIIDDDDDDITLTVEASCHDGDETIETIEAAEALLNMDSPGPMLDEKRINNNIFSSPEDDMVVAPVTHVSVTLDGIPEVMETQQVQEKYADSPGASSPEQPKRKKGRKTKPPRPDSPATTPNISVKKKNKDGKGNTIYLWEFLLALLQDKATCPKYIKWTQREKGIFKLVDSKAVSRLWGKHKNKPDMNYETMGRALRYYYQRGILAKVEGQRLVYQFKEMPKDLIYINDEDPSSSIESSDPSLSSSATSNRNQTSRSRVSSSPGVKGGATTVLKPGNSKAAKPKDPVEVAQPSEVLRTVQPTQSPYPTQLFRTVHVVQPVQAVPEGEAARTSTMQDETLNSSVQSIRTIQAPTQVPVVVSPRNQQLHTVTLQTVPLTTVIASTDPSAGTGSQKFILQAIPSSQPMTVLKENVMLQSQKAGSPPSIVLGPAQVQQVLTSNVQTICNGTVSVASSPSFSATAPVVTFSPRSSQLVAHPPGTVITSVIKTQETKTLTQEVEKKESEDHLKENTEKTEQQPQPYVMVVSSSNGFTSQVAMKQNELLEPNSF
ELF4, sequence (Q99607 whole entry): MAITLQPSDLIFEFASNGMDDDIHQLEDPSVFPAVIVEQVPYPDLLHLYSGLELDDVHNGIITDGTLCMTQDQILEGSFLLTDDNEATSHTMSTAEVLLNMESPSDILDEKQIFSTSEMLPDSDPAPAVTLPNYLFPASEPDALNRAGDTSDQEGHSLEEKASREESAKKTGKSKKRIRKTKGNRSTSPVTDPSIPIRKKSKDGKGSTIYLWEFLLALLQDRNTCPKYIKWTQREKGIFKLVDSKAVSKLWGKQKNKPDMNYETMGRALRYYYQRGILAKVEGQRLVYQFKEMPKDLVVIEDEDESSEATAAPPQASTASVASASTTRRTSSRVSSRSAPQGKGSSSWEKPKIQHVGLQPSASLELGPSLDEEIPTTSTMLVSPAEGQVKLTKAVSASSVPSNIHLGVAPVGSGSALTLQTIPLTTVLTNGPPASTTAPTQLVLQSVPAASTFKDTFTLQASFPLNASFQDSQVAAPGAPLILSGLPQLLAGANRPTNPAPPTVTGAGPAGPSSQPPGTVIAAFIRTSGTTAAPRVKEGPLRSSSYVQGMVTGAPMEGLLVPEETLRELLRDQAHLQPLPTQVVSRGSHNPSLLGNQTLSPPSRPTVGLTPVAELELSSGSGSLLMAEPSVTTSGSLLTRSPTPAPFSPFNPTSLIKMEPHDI

GCCGCA: the binding signal is 1.01 fold enrichment (6-mer frequency, TF over GST control) in experiment [1]; 1.03 fold enrichment (6-mer frequency, TF over GST control) in [2]; 1.02 fold enrichment (6-mer frequency, TF over GST control) in [3]; 1.04 fold enrichment (6-mer frequency, TF over GST control) in experiment [4]; 1.04 fold enrichment (6-mer frequency, TF over GST control) in experiment [5]; 1.04 fold enrichment (6-mer frequency, TF over GST control) in [6]. In addition, the binding signal in experiment [7] was 1.04 fold enrichment (6-mer frequency, TF over GST control); in experiment [8] it was 1.04 fold enrichment (6-mer frequency, TF over GST control); in experiment [9] it was 1.07 fold enrichment (6-mer frequency, TF over GST control); in experiment [10], 1.04 fold enrichment (6-mer frequency, TF over GST control); in experiment [11] it was 1 fold enrichment (6-mer frequency, TF over GST control); in [12], 1 fold enrichment (6-mer frequency, TF over GST control).
